Values joined by “and” are separate entries in the source; they are usually repeats but may differ in a detail not shown here. Equal entries are not always repeated. Some compounds were tested as several samples or in several runs, with calls that do not always agree. Active and inactive are the calls of the source. Rule for the calls: active = hit-call score of the fitted dose curve at least 0.9, where 1 is the maximum; inactive = score below 0.9.
Key:
[1] = biological target: Transcriptional activator Myb (Homo sapiens) (UniProt P10242); experiment: ATG_Myb_CIS: Attagene CIS-FACTORIAL HepG2 Assay for human Myeloblastosis (Myb) Proto-Oncogene Transcription Factor (AID 2282986); details: HepG2 Attagene CIS-FACTORIAL Myb reporter transcription; actives raise or lower the signal
Chain of Transcriptional activator Myb (Homo sapiens) (P10242 whole entry, looked up): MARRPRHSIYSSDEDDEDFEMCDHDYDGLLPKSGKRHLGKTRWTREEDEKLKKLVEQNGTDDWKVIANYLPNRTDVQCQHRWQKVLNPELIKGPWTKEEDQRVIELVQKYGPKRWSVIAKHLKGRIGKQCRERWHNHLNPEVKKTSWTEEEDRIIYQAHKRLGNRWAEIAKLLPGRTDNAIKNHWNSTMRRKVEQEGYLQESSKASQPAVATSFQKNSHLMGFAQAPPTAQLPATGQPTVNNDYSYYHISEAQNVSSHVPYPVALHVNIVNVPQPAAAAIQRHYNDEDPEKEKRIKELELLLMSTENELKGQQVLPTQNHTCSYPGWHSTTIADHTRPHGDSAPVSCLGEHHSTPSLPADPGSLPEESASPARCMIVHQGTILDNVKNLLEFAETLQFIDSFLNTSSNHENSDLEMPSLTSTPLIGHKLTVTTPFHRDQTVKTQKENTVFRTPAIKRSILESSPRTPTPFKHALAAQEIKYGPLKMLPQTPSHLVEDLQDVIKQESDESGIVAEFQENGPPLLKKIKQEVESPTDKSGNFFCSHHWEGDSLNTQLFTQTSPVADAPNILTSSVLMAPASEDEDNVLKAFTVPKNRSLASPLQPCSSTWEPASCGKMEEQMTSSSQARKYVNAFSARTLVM
How it was run: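 Transiently transfected HepG2 cells, treated 24 h. Reporter mRNA quantified by RT-PCR/capillary electrophoresis; bidirectional fit relative to DMSO.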

[2] = biological target: Nuclear respiratory factor 1 (Homo sapiens) (UniProt Q16656); experiment: ATG_NRF1_CIS: Attagene CIS-FACTORIAL HepG2 Assay for human Nuclear Respiratory Factor 1 (NRF1) Orphan Gene (AID 2282987); details: HepG2 NRF1 cis-element reporter, Attagene multiplex; actives raise or lower the signal
Chain of Nuclear respiratory factor 1 (Homo sapiens) (Q16656 whole entry, looked up, the tested form may be a part): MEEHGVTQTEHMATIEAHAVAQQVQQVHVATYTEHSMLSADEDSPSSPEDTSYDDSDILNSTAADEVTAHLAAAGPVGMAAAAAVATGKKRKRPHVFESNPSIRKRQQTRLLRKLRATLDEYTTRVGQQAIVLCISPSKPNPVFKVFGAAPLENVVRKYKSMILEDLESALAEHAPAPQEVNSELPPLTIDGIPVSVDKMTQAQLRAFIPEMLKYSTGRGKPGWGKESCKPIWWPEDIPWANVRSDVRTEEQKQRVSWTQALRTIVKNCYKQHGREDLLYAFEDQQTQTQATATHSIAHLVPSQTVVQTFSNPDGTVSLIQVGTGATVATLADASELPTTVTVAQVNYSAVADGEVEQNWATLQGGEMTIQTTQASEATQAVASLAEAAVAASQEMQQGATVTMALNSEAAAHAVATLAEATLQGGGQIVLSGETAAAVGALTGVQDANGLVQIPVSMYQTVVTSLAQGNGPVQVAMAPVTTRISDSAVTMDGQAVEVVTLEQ
How it was run: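 Cells (HepG2, transient MRTU transfection) are exposed to compound for 24 h, then RNA isolated and reporter mRNA amplified and fluorescently labelled. Fragments are separated by capillary electrophoresis; signal change is fitted bidirectionally relative to DMSO.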

[3] = ATG_NFI_CIS: Attagene CIS-FACTORIAL HepG2 Assay for human Nuclear Factor I (NFI) (AID 2282989); details: HepG2 cis-regulatory reporter, NFI response element transcription; actives raise or lower the signal
How it was run: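 HepG2, transient MRTU, 24 h exposure; RNA→cDNA→PCR→FAM label→HpaI→CE fluorescence. Bidirectional fit, DMSO = baseline.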

[4] = biological target: Myc proto-oncogene protein (Homo sapiens) (UniProt P01106); experiment: ATG_Myc_CIS: Attagene CIS-FACTORIAL HepG2 Assay for human Myelocytomatosis (Myc) Proto-Oncogene Transcription Factor (AID 2282990); details: HepG2, Attagene cis-reporter transcription factor activity; actives raise or lower the signal
Chain of Myc proto-oncogene protein (Homo sapiens) (P01106 whole entry, looked up): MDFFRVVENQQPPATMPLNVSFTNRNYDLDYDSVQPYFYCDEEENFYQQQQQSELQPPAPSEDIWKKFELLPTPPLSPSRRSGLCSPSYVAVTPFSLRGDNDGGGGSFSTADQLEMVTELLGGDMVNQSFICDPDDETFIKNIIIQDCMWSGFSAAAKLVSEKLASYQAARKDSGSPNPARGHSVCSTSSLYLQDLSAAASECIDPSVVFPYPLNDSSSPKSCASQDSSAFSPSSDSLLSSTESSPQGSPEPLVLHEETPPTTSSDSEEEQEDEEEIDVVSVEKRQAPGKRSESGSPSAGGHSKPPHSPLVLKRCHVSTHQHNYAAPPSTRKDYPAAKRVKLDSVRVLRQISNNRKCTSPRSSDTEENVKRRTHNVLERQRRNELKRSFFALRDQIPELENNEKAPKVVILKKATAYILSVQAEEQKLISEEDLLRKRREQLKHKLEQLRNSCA
How it was run: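 Multiplexed cis-reporter transcription in HepG2 cells after 24 h chemical treatment. Reporter mRNA measured by RT-PCR and capillary electrophoresis fluorescence; activity fitted bidirectionally against DMSO control.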

[5] = ATG_NF_kB_CIS: Attagene CIS-FACTORIAL HepG2 Assay for human Nuclear Factor Kappa B (NF-kB) (AID 2282991); details: HepG2 Attagene cis-factorial NF-kB reporter mRNA; actives raise or lower the signal
How it was run: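 Measures mRNA induction of an NF-kB-responsive cis-element reporter in HepG2 cells transfected with multiple reporter units, sampled 24 h post-dosing; quantified by fluorescence after RT-PCR and capillary electrophoresis, fitted for activation or inhibition against DMSO.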

[6] = ATG_NRF2_ARE_CIS: Attagene CIS-FACTORIAL HepG2 Assay for human Nuclear Factor Erythroid 2 Related Factor 2 (NFR2) response to Antioxidant Response Elements (ARE) (AID 2282992); details: HepG2 Attagene ARE/NRF2 reporter, transcription factor activity; actives raise or lower the signal
How it was run: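 HepG2 cells transiently transfected with multiplexed cis-regulated reporter transcription units measure endogenous transcription factor activity. Reporter mRNA at 24 h is quantified by RT-PCR, fluorescent labelling and capillary electrophoresis, with bidirectional fitting relative to DMSO.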

[7] = BSK_3C_TissueFactor: BioMAP Diversity Plus: 3C Assay for Tissue Factor Biomarker Activity (AID 2282997); details: BioMAP 3C HUVEC, tissue factor biomarker readout; actives raise or lower the signal
How it was run: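 Values derive from bidirectional curve fitting against DMSO of Tissue Factor ELISA signals, taken 24 h after dosing primary human umbilical vein endothelial cells.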

[8] = BSK_3C_uPAR: BioMAP Diversity Plus: 3C Assay for Urokinase-type plasminogen activator receptor (uPAR) Biomarker Activity (AID 2282998); details: BioMAP 3C HUVEC, uPAR biomarker ELISA; actives raise or lower the signal
How it was run: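 Dose primary human umbilical vein endothelial cells, incubate 24 h, measure cell-surface uPAR by ELISA, then fit the signal in both directions against the DMSO negative control.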

[9] = ATG_Oct_MLP_CIS: Attagene CIS-FACTORIAL HepG2 Assay for human Octamer-Binding Transcription Factor (Oct) (AID 2282993); details: HepG2 Attagene cis-factorial Oct reporter, mRNA; actives raise or lower the signal
How it was run: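 Multiplexed cis-reporter assay in human liver HepG2 cells, 24 h incubation. Reporter RNA amplified and labelled, then resolved by capillary electrophoresis; DMSO serves as negative control and baseline.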

[10] = biological target: Cellular tumor antigen p53 (Homo sapiens) (UniProt P04637); experiment: ATG_p53_CIS: Attagene CIS-FACTORIAL HepG2 Assay for human p53 Transcription Factor (AID 2282994); details: HepG2 p53 cis-element reporter, Attagene mRNA; actives raise or lower the signal
Chain of Cellular tumor antigen p53 (Homo sapiens) (P04637 whole entry, looked up): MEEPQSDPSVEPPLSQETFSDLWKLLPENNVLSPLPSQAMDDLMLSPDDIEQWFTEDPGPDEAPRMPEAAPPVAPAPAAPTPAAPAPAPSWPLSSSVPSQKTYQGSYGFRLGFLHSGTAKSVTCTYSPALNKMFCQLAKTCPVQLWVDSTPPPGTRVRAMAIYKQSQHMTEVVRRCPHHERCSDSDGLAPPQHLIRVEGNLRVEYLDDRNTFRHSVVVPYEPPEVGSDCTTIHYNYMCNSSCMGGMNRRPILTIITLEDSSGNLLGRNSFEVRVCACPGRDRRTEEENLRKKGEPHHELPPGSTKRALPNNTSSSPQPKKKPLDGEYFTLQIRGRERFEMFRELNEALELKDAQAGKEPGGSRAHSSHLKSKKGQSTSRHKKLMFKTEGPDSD
How it was run: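 HepG2 cells transiently transfected with multiplexed cis-regulated reporter transcription units read endogenous TF activity. After 24 h compound exposure, reporter mRNA was quantified by RT-PCR, fluorescent labelling, HpaI digestion and capillary electrophoresis; bidirectional fits versus DMSO baseline.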

Measured: AC50

Clc1ccc(C(c2ccccc2Cl)C(Cl)(Cl)Cl)cc1 (stereo not given)
inactive: [1] | [2] | [3] | [4] | [5] | [6]
active: [2] 120 µM | [3] 107 µM and 70.5 µM | [4] 111 µM | [6] 41.4 µM and 39.6 µM and 21.3 µM | [7] 20.9 µM | [8] 21.3 µM

CCCCCCOC(=O)c1ccccc1C(=O)OCCCCCC
active: [6] 16.2 µM
not listed: [10]
inactive: all other assays above

COS(=O)(=O)OC
not listed: [10]
inactive: all other assays above

COc1ccc(O)c(C(C)(C)C)c1
active: [6] 39 µM
not listed: [5] | [9]
inactive: all other assays above

O=C(O)C(F)(F)C(F)(F)C(F)(F)C(F)(F)C(F)(F)F
not listed: [5]
inactive: all other assays above

CN(C)c1nc(=O)n(C2CCCCC2)c(=O)n1C
not listed: [5] | [10]
inactive: all other assays above

Cc1cc(-c2ccc(N)c(C)c2)ccc1N
active: [10] 100 µM
inactive: [1] | [2] | [3] | [4] | [6] | [10] | [7] | [8]

Cc1ccccc1CO[C@@H]1C[C@@]2(C(C)C)CC[C@]1(C)O2
active: [6] 2.86 µM
not listed: [9] | [10]
inactive: all other assays above

O=C(N[C@H]1CN2CCC1CC2)c1cc2ccoc2cn1
not listed: [9] | [10]
inactive: all other assays above

CO/C=C(/C(=O)OC)c1ccccc1COc1cccc(C(F)(F)F)n1
active: [6] 5.41 µM | [7] 10.4 µM | [8] 36.9 µM
not listed: [9] | [10]
inactive: all other assays above

Cc1cc2c3c(c1)C(c1ccccc1)=N[C@@H](NC(=O)c1ccncc1)C(=O)N3CC2
active: [6] 96.6 µM
not listed: [5] | [9]
inactive: all other assays above

O=C(NC(=O)c1cc(F)c(F)cc1Cl)Nc1cc(F)ccc1N1CCC(C(=O)O)CC1
active: [6] 16.5 µM
not listed: [5] | [10]
inactive: all other assays above

CCCN(CCC)N=O
not listed: [9]
inactive: all other assays above

CCOCCOC(C)=O
not listed: [5] | [9]
inactive: all other assays above

Oc1ccc(Cl)cc1Cl
active: [6] 36.3 µM
not listed: [5] | [9]
inactive: all other assays above

Clc1ccc(C(Cl)(Cl)Cl)cc1
not listed: [5] | [9] | [10]
inactive: all other assays above

N#Cc1ccc(N(CC(N)=O)CC(F)(F)F)cc1C(F)(F)F
active: [6] 170 µM
not listed: [5] | [9]
inactive: all other assays above

O=C(O)C(F)(F)C(F)(F)C(F)(F)C(F)(F)C(F)(F)C(F)(F)C(F)(F)C(F)(F)C(F)(F)F
active: [6] 59.6 µM and 12.3 µM and 24.7 µM | [7] 51.8 µM and 50.7 µM | [8] 46.2 µM and 51.4 µM
inactive: [1] | [2] | [3] | [4] | [5] | [7] | [8]

CC#Cc1cc(C)nc(Nc2ccccc2)n1
active: [6] 56.5 µM
not listed: [9]
inactive: all other assays above

C1CC2OC2CC1C1CO1 (stereo not given)
active: [6] 123 µM
not listed: [9] | [10]
inactive: all other assays above

C[C@]12CCC(=O)C=C1CC[C@@H]1[C@@H]2CC[C@]2(C)C(=O)CC[C@@H]12
not listed: [5] | [10]
inactive: all other assays above

Cc1ccccc1O
not listed: [9] | [10]
inactive: all other assays above

CCC(C)c1cc([N+](=O)[O-])cc([N+](=O)[O-])c1O (stereo not given)
active: [6] 14.1 µM | [8] 9.09 µM
not listed: [9] | [10]
inactive: all other assays above

O=NN(c1ccccc1)c1ccccc1
active: [6] 78.9 µM
not listed: [5] | [10]
inactive: all other assays above

CN(C)CCO
not listed: [9] | [10]
inactive: all other assays above

CC(C)(O)C(=O)Nc1ccc([N+](=O)[O-])c(C(F)(F)F)c1
active: [6] 45.1 µM and 15.9 µM and 54.5 µM
inactive: [1] | [2] | [3] | [4] | [6] | [10] | [7] | [8]

CC1=C2C[C@H]3[C@@H](CC=C4C[C@@H](O)CC[C@@]43C)[C@@H]2CC[C@]12O[C@@H]1C[C@H](C)CN[C@H]1[C@H]2C
not listed: [5] | [10]
inactive: all other assays above

Clc1ccc(Cl)cc1
not listed: [9] | [10]
inactive: all other assays above

C=CC(=O)NCNC(=O)C=C
active: [5] 100 µM | [6] 61.1 µM
not listed: [9]
inactive: all other assays above

CCOC(=O)C(O)(c1ccc(Cl)cc1)c1ccc(Cl)cc1
active: [7] 33.5 µM | [8] 31.7 µM
not listed: [10]
inactive: all other assays above

CCOP(=S)(OCC)SCSC(C)(C)C
inactive: [1] | [2] | [3] | [4] | [6] | [9] | [10] | [7] | [8]
active: [6] 67 µM

ClC1=C(Cl)[C@]2(Cl)[C@@H]3[C@H]4C[C@H]([C@@H]5O[C@H]45)[C@@H]3[C@@]1(Cl)C2(Cl)Cl
not listed: [9]
inactive: all other assays above

ClC1=C(Cl)[C@]2(Cl)[C@@H]3[C@@H]4C[C@@H]([C@H]5O[C@@H]45)[C@@H]3[C@@]1(Cl)C2(Cl)Cl
active: [6] 112 µM
not listed: [9]
inactive: all other assays above

Nc1ccc(-c2ccc(N)cc2)cc1
active: [7] 3.97 µM
not listed: [5]
inactive: all other assays above

O=C(O)C(F)(F)C(F)(F)C(F)(F)C(F)(F)C(F)(F)C(F)(F)C(F)(F)C(F)(F)F
active: [6] 50.9 µM and 35.5 µM and 13 µM | [10] 217 µM | [7] 30 µM and 46 µM | [8] 25 µM and 51.6 µM
inactive: [1] | [2] | [3] | [4] | [10] | [7] | [8]

C=CC(N)=O
active: [6] 66.5 µM
not listed: [9] | [10]
inactive: all other assays above

Reference: PubChem BioAssay (EPA / NIEHS)
